These results are taken from PubChem BioAssay.

The source made the active and inactive calls.

Assay [1] deals with PRMT1 (protein arginine N-methyltransferase 1). The assay is described as follows: PRMT1 binders on small-molecule microarrays, primary screen, biochemical, small-molecule microarray, 635 nm fluorescence (AID 1088).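 Further: binding of Prmt1 protein to compounds spotted on small-molecule microarray slides.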 Particulars: small-molecule microarray binding, higher = more signal.
A short description of assay [2]: yeast growth modulation, basal conditions, primary screen, YJM789 clinical isolate, OD600, 24 h (AID 1089).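 Further: growth of clinical yeast isolate S. cerevisiae YJM 789 seeded 1000 cells per well; test concentration not given here.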 The settings on record: S. cerevisiae YJM789 growth, higher = more signal, called active from +8 up or from −8 down.
Assay [3] is described as follows: fission yeast growth modulation, primary screen, strain 972, OD600, 24 h, no modulator (AID 1090).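 Further: basal condition with compound alone and no growth modifier present; test concentration not given here.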 The settings on record: S. pombe 972 growth, higher = more signal, called active from +8 up or from −8 down.
Assay [4] in a line: S. cerevisiae growth modulation with rapamycin, primary screen, strain BY4716, OD600, 96 h (AID 1091). Further: test concentration not given here. Particulars: higher = more signal, called active from +8 up or from −8 down.
The target of assay [5] is Torsin-1A-interacting protein 2 (Homo sapiens) (UniProt Q8NFQ8). The assay is described as follows: LULL1 binders on small-molecule microarray, primary screen, cell lysate, human LULL1 lysate, 635/667 nm fluorescence (AID 1092).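 Further: probe is lysate of COS7 cells overexpressing human LULL1; score merges per-feature 667 nm fluorescence with signal-to-noise.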 Particulars: hLULL1 lysate binding, 635 nm fluorescence, higher = more signal.
Torsin-1A-interacting protein 2 (Homo sapiens), sequence (Q8NFQ8 whole entry, looked up): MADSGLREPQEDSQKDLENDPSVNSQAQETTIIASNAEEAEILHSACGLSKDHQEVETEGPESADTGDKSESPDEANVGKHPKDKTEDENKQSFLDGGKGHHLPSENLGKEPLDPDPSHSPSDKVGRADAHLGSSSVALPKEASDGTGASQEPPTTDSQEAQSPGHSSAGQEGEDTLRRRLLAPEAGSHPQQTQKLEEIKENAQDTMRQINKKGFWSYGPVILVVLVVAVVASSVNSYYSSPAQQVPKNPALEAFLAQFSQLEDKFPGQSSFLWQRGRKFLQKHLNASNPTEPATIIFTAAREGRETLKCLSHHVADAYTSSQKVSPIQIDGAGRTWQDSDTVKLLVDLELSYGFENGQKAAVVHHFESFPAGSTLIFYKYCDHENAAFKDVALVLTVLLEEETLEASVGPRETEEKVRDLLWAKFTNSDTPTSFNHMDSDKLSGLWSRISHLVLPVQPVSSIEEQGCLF
Assay [6] can be described thus: E. coli growth modulation, two-sided OD650, primary screen, E. coli filamentation project, strain DRC41, 24 h (AID 1093).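 Further: MC1000 strain lacking acrAB efflux and sulA so SOS filamentation is blocked; test concentration not given here.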 The settings on record: OD650, 24 h, higher = more signal, called active from +8 up or from −8 down.
The nature of assay [7]: small-molecule microarray binders of probe aLefty2, primary screen, biochemical, biotinylated probe, 635/667 nm fluorescence (AID 1094).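 Further: score merges spot fluorescence near 667 nm with spot signal-to-noise ratio.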 The settings on record: higher = more signal.
The subject of assay [8] is Noggin (protein binding on small-molecule microarray). The assay can be described thus: Noggin binders on small-molecule microarray, primary screen, biochemical, 635/667 nm fluorescence (AID 1095).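 Further: score merges 667 nm feature fluorescence with signal to noise over triplicate slides.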 Particulars: 635 nm fluorescence, higher = more signal.
For assay [9], the target named is Neurogenic locus notch homolog protein 3 (Homo sapiens) (UniProt Q9UM47). The assay can be described thus: NOTCH3 binders on small-molecule microarray, primary screen, biochemical, 635/667 nm fluorescence (AID 1096). The settings on record: NOTCH3 binding, 635 nm fluorescence, higher = more signal.
Neurogenic locus notch homolog protein 3 (Homo sapiens), sequence (Q9UM47 whole entry, looked up): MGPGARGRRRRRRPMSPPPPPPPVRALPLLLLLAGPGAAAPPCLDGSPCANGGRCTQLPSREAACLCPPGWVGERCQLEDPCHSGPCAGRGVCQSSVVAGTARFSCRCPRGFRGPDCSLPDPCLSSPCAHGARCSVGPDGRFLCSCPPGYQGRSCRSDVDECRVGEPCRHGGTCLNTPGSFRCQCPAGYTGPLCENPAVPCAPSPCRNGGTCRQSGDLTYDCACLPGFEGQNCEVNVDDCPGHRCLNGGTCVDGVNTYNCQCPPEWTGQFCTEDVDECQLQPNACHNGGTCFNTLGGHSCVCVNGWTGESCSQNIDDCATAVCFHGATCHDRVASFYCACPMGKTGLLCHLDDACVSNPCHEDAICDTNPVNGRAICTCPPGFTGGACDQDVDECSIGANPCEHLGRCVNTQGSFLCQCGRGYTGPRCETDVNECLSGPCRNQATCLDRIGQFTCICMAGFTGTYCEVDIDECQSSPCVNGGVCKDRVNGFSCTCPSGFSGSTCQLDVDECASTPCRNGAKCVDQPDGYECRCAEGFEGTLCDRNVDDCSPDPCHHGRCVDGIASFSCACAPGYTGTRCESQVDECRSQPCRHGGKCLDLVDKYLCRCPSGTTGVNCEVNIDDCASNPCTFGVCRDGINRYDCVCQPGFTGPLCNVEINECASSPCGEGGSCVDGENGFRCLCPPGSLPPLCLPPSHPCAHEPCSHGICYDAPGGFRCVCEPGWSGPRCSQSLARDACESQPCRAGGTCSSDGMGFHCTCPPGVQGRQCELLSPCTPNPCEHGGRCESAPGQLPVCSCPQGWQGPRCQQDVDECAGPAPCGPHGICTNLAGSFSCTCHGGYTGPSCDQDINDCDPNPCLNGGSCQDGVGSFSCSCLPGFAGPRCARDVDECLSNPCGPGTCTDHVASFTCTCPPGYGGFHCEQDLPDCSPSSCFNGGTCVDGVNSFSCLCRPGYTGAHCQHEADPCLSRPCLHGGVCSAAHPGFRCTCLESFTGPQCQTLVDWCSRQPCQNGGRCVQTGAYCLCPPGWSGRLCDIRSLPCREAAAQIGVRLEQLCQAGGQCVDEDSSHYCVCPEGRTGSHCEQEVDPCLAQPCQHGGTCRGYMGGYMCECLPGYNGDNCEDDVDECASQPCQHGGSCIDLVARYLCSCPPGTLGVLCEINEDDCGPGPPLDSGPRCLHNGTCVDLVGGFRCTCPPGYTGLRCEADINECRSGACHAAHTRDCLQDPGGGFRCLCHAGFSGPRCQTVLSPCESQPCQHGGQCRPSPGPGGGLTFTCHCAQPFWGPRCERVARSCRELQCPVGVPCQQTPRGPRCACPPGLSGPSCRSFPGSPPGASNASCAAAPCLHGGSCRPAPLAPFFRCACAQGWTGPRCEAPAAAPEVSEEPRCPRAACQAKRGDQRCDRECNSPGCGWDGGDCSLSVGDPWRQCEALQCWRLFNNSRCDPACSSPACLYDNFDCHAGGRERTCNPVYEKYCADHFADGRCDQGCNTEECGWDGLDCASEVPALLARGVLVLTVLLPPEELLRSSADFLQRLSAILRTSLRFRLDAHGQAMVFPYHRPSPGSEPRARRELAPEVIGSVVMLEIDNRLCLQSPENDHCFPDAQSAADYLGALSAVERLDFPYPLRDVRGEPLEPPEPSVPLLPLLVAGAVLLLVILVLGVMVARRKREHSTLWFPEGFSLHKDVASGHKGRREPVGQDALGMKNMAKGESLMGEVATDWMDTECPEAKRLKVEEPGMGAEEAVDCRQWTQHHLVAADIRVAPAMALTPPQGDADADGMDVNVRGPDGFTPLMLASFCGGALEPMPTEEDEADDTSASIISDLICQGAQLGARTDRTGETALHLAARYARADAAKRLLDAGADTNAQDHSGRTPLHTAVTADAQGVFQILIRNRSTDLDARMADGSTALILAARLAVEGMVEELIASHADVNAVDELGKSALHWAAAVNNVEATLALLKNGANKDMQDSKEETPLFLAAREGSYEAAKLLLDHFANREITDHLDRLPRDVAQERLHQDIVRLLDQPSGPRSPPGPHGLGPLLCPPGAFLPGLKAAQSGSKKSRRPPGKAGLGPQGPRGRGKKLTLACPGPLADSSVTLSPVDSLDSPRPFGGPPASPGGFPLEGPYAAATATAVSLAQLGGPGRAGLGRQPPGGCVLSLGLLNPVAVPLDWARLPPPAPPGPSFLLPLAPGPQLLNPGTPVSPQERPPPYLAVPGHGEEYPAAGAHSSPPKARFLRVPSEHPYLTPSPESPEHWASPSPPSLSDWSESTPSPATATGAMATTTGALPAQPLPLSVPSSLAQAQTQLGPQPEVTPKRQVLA
The nature of assay [10]: small-molecule microarray binders of probe aEGFR, primary screen, biochemical, biotinylated probe, 635/667 nm fluorescence (AID 1097).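 Further: probe is a biotinylated anti-EGFR antibody binding compounds printed on slides; score combines fluorescence near 667 nm and signal to noise of each spot.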 The settings on record: higher = more signal.
For assay [11], the system named is Plasmodium falciparum Sir2 (PF13_0152, Sir2A). The assay can be described thus: pfSir2 binders on small-molecule microarrays, primary screen, biochemical, small-molecule microarray, 635 nm fluorescence (AID 1098).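 Further: score merges spot fluorescence intensity with its signal-to-noise ratio.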 Particulars: small-molecule microarray binding, fluorescence 635 nm; higher = more signal.
Assay [12] is described as follows: small-molecule microarray binders of probe aDKK1, primary screen, biochemical, biotinylated probe, 635/667 nm fluorescence (AID 1099).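 Further: score merges 667nm spot fluorescence with signal to noise across triplicate slides; reference of the scale not given here.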 Particulars: higher = more signal.
The nature of assay [13]: small-molecule microarray binders of probe aCHRDL2, primary screen, biochemical, biotinylated probe, 635/667 nm fluorescence (AID 1100). Particulars: higher = more signal.
A short description of assay [14]: splicing luciferase reporter signal modulators, primary screen, spliceosome inhibition project, cell-based, HEK293, splice +/- reporter (AID 1101).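 Further: HEK293 cells carrying a splicing-competent luciferase reporter gene; test concentration not given here.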 The settings on record: luminescence, 24 h, higher = more signal, called active from +8 up or from −8 down.
Assay [15] addresses Fibroblast growth factor 10 (Homo sapiens) (UniProt O15520). The assay can be described thus: FGF10 binders on small-molecule microarrays, primary screen, biochemical, small-molecule microarray, 635 nm fluorescence (AID 1102). The settings on record: FGF10 binding, fluorescence 635 nm, higher = more signal.
The subject of assay [16] is glycogen synthase kinase-3 (GSK3A per assay name; protocol says GSK3B). The assay is described as follows: GSK3 binders on small-molecule microarrays, primary screen, biochemical, small-molecule microarray, 635 nm fluorescence, GSK3A (AID 1103). Further: the record names both GSK3A and GSK3B. Particulars: small-molecule microarray binding, fluorescence 635 nm; higher = more signal.
For assay [17], the target named is Epidermal growth factor receptor (Homo sapiens) (UniProt P00533). The assay can be described thus: EGFR binders on small-molecule microarrays, primary screen, biochemical, small-molecule microarray, 635 nm fluorescence (AID 1104).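 Further: score merges 667 nm emission intensity with spot signal to noise over triplicate slides.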 Particulars: EGFR binding, higher = more signal.
Epidermal growth factor receptor (Homo sapiens), sequence (P00533 whole entry, looked up): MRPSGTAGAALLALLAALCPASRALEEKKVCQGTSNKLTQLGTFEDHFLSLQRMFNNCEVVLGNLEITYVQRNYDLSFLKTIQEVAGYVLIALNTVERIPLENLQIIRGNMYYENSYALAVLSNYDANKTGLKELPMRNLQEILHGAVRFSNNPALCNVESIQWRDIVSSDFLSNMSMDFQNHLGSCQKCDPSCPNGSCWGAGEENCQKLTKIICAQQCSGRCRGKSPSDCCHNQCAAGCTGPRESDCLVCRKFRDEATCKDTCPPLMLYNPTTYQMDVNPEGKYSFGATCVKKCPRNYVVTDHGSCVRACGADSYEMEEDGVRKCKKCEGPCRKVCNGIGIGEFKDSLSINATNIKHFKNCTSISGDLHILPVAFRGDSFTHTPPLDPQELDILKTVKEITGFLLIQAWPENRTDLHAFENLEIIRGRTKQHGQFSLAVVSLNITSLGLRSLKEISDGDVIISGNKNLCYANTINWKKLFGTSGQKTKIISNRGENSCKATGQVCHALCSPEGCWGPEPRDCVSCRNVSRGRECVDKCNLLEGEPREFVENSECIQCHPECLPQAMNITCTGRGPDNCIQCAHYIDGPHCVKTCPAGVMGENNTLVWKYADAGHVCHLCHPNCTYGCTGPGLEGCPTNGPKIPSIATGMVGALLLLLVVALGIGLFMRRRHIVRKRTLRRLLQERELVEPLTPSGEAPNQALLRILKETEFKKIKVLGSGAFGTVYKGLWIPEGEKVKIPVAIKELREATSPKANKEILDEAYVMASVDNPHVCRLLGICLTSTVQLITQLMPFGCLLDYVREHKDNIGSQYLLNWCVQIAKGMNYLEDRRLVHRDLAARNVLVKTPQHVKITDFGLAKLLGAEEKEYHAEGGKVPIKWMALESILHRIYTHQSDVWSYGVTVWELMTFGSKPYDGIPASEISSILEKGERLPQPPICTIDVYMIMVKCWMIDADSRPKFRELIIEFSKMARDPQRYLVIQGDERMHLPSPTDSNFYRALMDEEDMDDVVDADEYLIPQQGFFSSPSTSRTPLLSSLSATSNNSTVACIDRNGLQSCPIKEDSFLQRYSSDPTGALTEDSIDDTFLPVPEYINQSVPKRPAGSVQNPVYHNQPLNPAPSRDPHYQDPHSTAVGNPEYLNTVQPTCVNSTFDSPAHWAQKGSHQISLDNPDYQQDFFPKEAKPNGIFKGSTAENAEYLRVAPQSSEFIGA
Assay [18] deals with Follistatin-related protein 3 (Homo sapiens) (UniProt O95633). The assay can be described thus: FSTL3 binders on small-molecule microarrays, primary screen, biochemical, small-molecule microarray, 635 nm fluorescence (AID 1105).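 Further: score merges emission near 667 nm and signal to noise per printed spot across three slides.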 Particulars: FSTL3 binding, higher = more signal.
Follistatin-related protein 3 (Homo sapiens), sequence (O95633 whole entry, looked up): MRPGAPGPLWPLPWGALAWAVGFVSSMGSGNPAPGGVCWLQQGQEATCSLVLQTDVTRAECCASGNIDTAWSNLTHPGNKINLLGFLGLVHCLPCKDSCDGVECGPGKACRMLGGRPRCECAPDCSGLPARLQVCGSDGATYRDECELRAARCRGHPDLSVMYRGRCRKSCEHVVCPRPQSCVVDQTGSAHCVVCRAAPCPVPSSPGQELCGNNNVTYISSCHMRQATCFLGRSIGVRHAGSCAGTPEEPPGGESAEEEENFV
In assay [19] the target is Dickkopf-related protein 1 (Homo sapiens) (UniProt O94907). The assay is described as follows: DKK1 binders on small-molecule microarrays, primary screen, biochemical, small-molecule microarray, 635 nm fluorescence scan (AID 1106).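 Further: score merges emission near 667 nm with signal to noise over three replicate slides.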 The settings on record: DKK1 binding, higher = more signal.
Dickkopf-related protein 1 (Homo sapiens), sequence (O94907 whole entry, looked up): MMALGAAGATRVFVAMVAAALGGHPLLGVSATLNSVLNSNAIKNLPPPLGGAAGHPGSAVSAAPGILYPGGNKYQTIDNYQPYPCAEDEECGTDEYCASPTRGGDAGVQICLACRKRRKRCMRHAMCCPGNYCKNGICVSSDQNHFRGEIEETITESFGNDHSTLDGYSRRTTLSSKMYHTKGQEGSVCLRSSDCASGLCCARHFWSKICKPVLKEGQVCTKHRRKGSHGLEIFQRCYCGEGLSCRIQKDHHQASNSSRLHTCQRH
Assay [20] deals with Inhibin beta A chain (activin A). The assay is described as follows: INHBA (activin A) binders on microarrays, primary screen, biochemical, small-molecule microarray, 635 nm fluorescence scan (AID 1107).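 Further: mouse activin A protein probed at 4.33 µg/mL on printed slides; score merges bound-protein fluorescence near 667 nm with spot signal-to-noise.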 The settings on record: small-molecule microarray binding, higher = more signal.

Fibroblast growth factor 10 (Homo sapiens), sequence (O15520 whole entry, looked up): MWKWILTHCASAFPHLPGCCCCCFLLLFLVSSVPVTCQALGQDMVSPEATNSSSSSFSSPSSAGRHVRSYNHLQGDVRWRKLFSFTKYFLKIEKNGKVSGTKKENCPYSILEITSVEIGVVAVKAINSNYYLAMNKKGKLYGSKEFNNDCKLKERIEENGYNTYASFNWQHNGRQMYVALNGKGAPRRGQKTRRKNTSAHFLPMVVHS

For the compound `COc1cc(CO)cc(I)c1O[C@H]1C=C(C(=O)NCCO)C[C@@H](NCc2ccccc2F)[C@@H]1O`, the composite z-score in assay [1] is 1.13; in [5], 0.491; in assay [7], -0.0943; in [8] it was 1.05; in assay [9], 0.75; in assay [10], -0.151. Further, the composite z-score in assay [11] is 0.947; in [12], -0.28; in [13] it was -0.18; in [15], 1.06; in assay [16], 0.417; in assay [17], 0.152. Moreover, the composite z-score amounted to 0.638 in assay [18], 0.239 in [19] and 0.0253 in assay [20]. Besides, the z-score in [2] was 2.24 (inactive); in assay [3] it was -3.89 (inactive); in [4] it was 0.519 (inactive); in [6], 1.77 (inactive); in assay [14] it was -0.977 (inactive).
For the compound `[N-]=[N+]=Nc1ccccc1[C@@H]1OC(c2ccc(OCCCO)cc2)=N[C@]1(CCS(=O)(=O)c1ccccc1)C(=O)NCCN1CCOCC1`, the composite z-score in assay [1] was 1.55; in [5], 3.15; in assay [7], 0.383; in [8], 0.038; in assay [9], 0.808; in assay [10], 0.354. Further, the composite z-score in [11] was found to be 1.25; in assay [12], 1.1; in [13] it was 1.2; in [15], 0.832; in assay [16], 1.29; in assay [17], 0.652. Besides, the composite z-score was 0.374 in [18], -0.0291 in assay [19] and 1.28 in [20]. The z-score in assay [2] is -0.564 (inactive); in assay [3], -0.727 (inactive); in assay [4] it was 0.519 (inactive); in [6] it was 0.0992 (inactive); in [14] it was -0.582 (inactive).
As to `CC(C)NC(=O)[C@@]1(C)c2ccccc2C(=O)N(C(C)C)[C@H]1c1ccc(CO)cc1`, the composite z-score in assay [1] is 1.45; in [5], 3.47; in [7], -0.0466; in assay [8], -0.781; in assay [9] it was 0.165; in assay [10] it was -0.227. The composite z-score was 1.58 in assay [11]; -0.123 in assay [12]; 0.925 in assay [13]; -1.09 in assay [15]; -0.643 in assay [16]; -1.68 in [17]. Moreover, the figures for the composite z-score in [18], in assay [19] and in [20] were -0.673, -1.81 and -1.53, respectively. Besides, the z-score in assay [2] is -0.501 (inactive); in assay [3] it was -1.63 (inactive); in assay [4], -0.471 (inactive); in assay [6], -0.297 (inactive); in assay [14] it was 0.0862 (inactive).
In the case of `CCOC(=O)C1=CC[C@@H](c2ccccc2C(F)(F)F)N(S(=O)(=O)c2ccc(C)cc2)C1`, the composite z-score was 1.5 in assay [1]; 2.63 in assay [5]; 0.495 in [7]; 0.03 in [8]; 1.04 in assay [9]; 0.678 in assay [10]. Besides, the composite z-score in assay [11] turned out to be 1.23; in assay [12], 1.27; in [13], 1.18; in [15], 1.18; in assay [16] it was 0.914; in assay [17] it was 0.29. Further, the composite z-score is 1.12 in assay [18], -0.144 in [19] and 0.685 in assay [20]. Further, the z-score in assay [2] was -2.43 (inactive); in [3], -0.598 (inactive); in assay [4], 0.105 (inactive); in assay [6], -0.607 (inactive); in [14], -2.27 (inactive).
Regarding `O=C1O[C@@H](c2ccccc2)[C@@H](c2ccccc2)N2[C@@H](c3ccc(O)cc3)[C@]3(C(=O)Nc4ccc(C#CCCO)cc43)[C@@H](C(=O)Nc3nc4ccccc4s3)[C@H]12`, the composite z-score in assay [1] is 1.55; in [5], 2.81; in assay [7] it was -0.119; in assay [8], 1.35; in assay [9], 0.851; in [10], -0.0036. For the same compound, the composite z-score in assay [11] was determined as 0.94; in assay [12], 0.0179; in assay [13] it was 0.376; in [15], 1.17; in assay [16], 1.13; in [17] it was 0.214. In addition, the composite z-score is 0.545 in [18], -0.17 in assay [19] and 0.0507 in assay [20]. Moreover, the z-score in assay [2] is 0.782 (inactive); in assay [3], 0.403 (inactive); in [4], 1.93 (inactive); in [6], 0.887 (inactive); in [14] it was 0.344 (inactive).
`COC(=O)[C@]1(CCS(=O)(=O)c2ccccc2)N=C(c2ccc(OCCCO)cc2)O[C@@H]1c1ccccc1CN=[N+]=[N-]`: the composite z-score in assay [1] is 1.54; in assay [5] it was 3.09; in assay [7], 0.0956; in assay [8] it was 0.839; in assay [9], 0.941; in assay [10] it was -0.0972. Besides, the composite z-score in assay [11] was 1.24; in assay [12] it was 0.366; in [13] it was 0.763; in assay [15] it was 0.63; in [16] it was 1.28; in assay [17] it was 0.231. Also, the composite z-score was 0.702 in [18], 0.0636 in assay [19] and 0.681 in assay [20]. In addition, the z-score was 1.6 (inactive) in assay [2]; 1.13 (inactive) in assay [3]; 37 (active) in [4]; -0.33 (inactive) in [6]; 1.08 (inactive) in [14].
Regarding `C[n+]1ccc(CCCO)cc1`, the composite z-score in [1] is 0.618; in assay [5], 0.427; in [7] it was 0.181; in assay [8], 0.436; in [9], -0.13; in assay [10] it was 0.0455. Further, the composite z-score in [11] is 0.365; in assay [12] it was -0.0442; in [13] it was 0.0977; in assay [15], 0.113; in [16], -0.262; in assay [17], -0.455. The composite z-score in assay [18] was found to be 0.0584; in assay [19], 0.457; in assay [20], 1.57. For the same compound, the z-score in assay [2] was 0.654 (inactive); in assay [3] it was -0.96 (inactive); in assay [4] it was 0.316 (inactive); in [6] it was -2.1 (inactive); in assay [14], -0.164 (inactive).
With `COCCOC(=O)N1C(=O)[C@@]2(c3cc(C#CC4=CCCCC4)ccc31)[C@H](c1ccc(O)cc1)N1[C@H](c3ccccc3)[C@H](c3ccccc3)OC(=O)[C@H]1[C@@H]2C(=O)Nc1nc2ccccc2s1`, the composite z-score in assay [1] was 1.54; in assay [5], 3.5; in assay [7], -0.141; in [8], 0.824; in assay [9] it was 1.04; in assay [10], 0.178. The composite z-score in [11] was 1.56; in assay [12], 0.663; in assay [13], -0.277; in assay [15], 1.33; in assay [16], 1.24; in [17] it was 0.383. The composite z-score came out at 1.19 in [18], 0.45 in assay [19] and 0.248 in [20]. Besides, the z-score in assay [2] was 0.724 (inactive); in assay [3] it was 0.0687 (inactive); in assay [4], 0.801 (inactive); in assay [6] it was -0.249 (inactive); in [14], 0.51 (inactive).
For the compound `CC(C)c1ccc(NN2C(C(O)c3ccco3)C=CC3C(=O)N(c4ccccc4)C(=O)C32)cc1` (stereo not given), the composite z-score was determined as 1.57 in [1]; 3.27 in assay [5]; 0.0997 in [7]; 0.18 in assay [8]; 1.02 in assay [9]; 0.0308 in assay [10]. For the same compound, the composite z-score in assay [11] worked out at 1.02; in assay [12] it was 0.978; in assay [13] it was 1.09; in assay [15], 0.783; in assay [16], 1.3; in assay [17], 0.0401. Moreover, the composite z-score in assay [18] came to 1.22; in [19] it was 0.191; in assay [20], 1.14. For the same compound, the z-score was 0.61 (inactive) in [2]; 0.431 (inactive) in [3]; -0.419 (inactive) in [4]; -0.577 (inactive) in assay [6]; 0.165 (inactive) in assay [14].
